# High-throughput results: PubChem BioAssay, National Center for Advancing Translational Sciences (NCATS)
# This is a sample that favours compounds with a hit; in the whole collection about 2.4% have one here.
# IkB sig inh – suppresses IkB signaling in ABC-DLBCL reporter cells. ABC-DLBCL IkBa-CBG/CBR dual luciferase ratio, 4 h; response scale: scaled: untreated 0%, proteasome inhibitor 100%. Potency, µM (series often up to 57.1 µM). 110,000 compounds, 0.04% hits. AID 445; active = well fitted curve in the direction sought with a large enough effect in the signal ratio, not every such curve was filed as active; inconclusive = small, poorly fitted or top-dose-only effect, or a change in a side signal; the % refers to the signal ratio;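 note: the direction sought is a rising ratio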
#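 In this assay, an IκBα–CBG68 fusion accumulates when IKK-driven degradation is blocked; native CBR normalizes for cell number. OCI-Ly3 cells were treated 4 h with compound and doxycycline, then green and red light read after Chroma-Glo addition.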
# p53ts 32C kill – p53ts cell cytotoxicity, permissive temperature | Potency, µM (series often up to 46.1 µM), most hits filed as cytotoxic | 130,000 compounds, 0.93% hits | H1299-p53A138V at 32C, ATP luminescence viability, 24 h; note: nearly all actives have a fitted effect of over 55% in size
#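 ATP-content luminescence (ATPlite) read-out after 24 h compound exposure at 32C in H1299-p53A138V cells (600/well). Tested up to 46 uM. Normalized to DMSO (0%) and 100 uM tamoxifen (100% killing); Hill-fit AC50.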
# Imprint erasure – induces erasure of genomic imprints in mouse ES cells. mouse ES Peg3-LacZ reporter, beta-gal luminescence, 40 h. Potency, µM (top dose mostly 60.7 µM), hits mostly activators. 110,000 compounds, 0.02% hits. AID 1948
#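 Imprint erasure is scored as LacZ activity from the silenced maternal Peg3 allele in feeder-free female ES cells cultured 40 h with LIF. Luminescence is normalized to in-plate negative controls and fitted to the Hill equation.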
# FLuc inh – firefly luciferase inhibition; P08659; purified firefly luciferase, luminescence, 8 min; Potency, µM (highest dose often 57.1 µM), hits mostly inhibitors; 72,000 compounds, 2.2% hits; AID 411; note: nearly all actives have a fitted effect of over 40% in size
# Target sequence (P08659 whole entry, looked up): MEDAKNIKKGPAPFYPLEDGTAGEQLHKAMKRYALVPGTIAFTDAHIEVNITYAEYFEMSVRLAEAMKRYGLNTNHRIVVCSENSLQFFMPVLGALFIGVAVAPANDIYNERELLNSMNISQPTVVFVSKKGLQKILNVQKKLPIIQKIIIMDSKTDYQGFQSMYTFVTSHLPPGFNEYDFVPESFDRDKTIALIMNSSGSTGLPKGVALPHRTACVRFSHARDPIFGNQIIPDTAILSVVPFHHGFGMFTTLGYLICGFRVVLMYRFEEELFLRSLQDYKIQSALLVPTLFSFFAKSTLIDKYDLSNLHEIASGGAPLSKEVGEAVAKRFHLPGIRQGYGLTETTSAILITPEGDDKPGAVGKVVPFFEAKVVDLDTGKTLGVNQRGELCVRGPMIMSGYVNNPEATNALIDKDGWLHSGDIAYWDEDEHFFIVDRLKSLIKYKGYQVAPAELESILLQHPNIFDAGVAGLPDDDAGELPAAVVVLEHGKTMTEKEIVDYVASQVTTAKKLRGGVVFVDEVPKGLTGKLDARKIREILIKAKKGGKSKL
#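 Here, luciferase activity is measured as luminescence following an 8 min room-temperature reaction at 10 uM ATP, pH 7.2. Every library sample is titrated.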
# p53ts 39C tox – kills p53ts cells at the nonpermissive temperature; AID 902; H1299-p53A138V viability at 39C, ATP luminescence, 24 h; Potency, µM (series often up to 46.1 µM), most hits filed as cytotoxic; 130,000 compounds, 1.5% hits; note: nearly all actives have a fitted effect of over 55% in size
# A number is an active result; . = inactive; ? = inconclusive; / = not tested or not shown; ! = a repeat was not active; [ ] = dose if it differs, or a comment. Unless noted, calls come from the whole dose curve; as a rule, active = well fitted curve in the direction sought with a large enough effect; inconclusive = small, poorly fitted or top-dose-only effect, or another doubt; inactive = no such curve, though single readings can be large; an effect the other way counts as inactive or inconclusive.
SMILES,IkB sig inh,p53ts 32C kill,Imprint erasure,FLuc inh,p53ts 39C tox
O=C(COc1ccccc1Cl)Nc1ccc2c(c1)OCCO2,?,?,.,10µM,?
COc1cccc(NC(=O)CSc2nc(=O)n(Cc3cccnc3)c3c2CCC3)c1,?,.,.[10.9 µM],/,.
O=C1CC(c2ccccc2)Cc2nc(NCc3ccco3)ncc21 (stereo not given),.,6.31µM,.,3.16µM,7.94µM
COc1cccc(CN2C(=O)c3ccccc3Sc3ccc(C(=O)NCc4ccccc4)cc32)c1,.,.,.[10.9 µM],/,.
CCN(CC)c1ccc2cc(NC(=O)CCC(=O)O)c(=O)oc2c1,?,?,.,16µM,13µM
COc1ccc(-c2ncc3ccccn23)cc1,.,.,.,15.8µM,.
O=C(COC(=O)c1ccccn1)c1ccc(Br)cc1,.,.,.,10µM,.
Cc1ccc(-c2nc3n(n2)Cc2ccccc2-3)cc1,/,8.91µM,/,/,6.31µM
O=C(Nc1ccc(N2CCCC2)cc1)c1cccc(F)c1,?,7.94µM,.,3.16µM,5.01µM
COc1ccccc1Nc1ncnc2c1cnn2-c1cccc(C)c1,/,/,/,.,/
CCOC(=O)c1ccc(NC(=O)CN2C(=O)c3cccnc3Sc3ccccc32)cc1,?,.,.[10.9 µM],/,.
CCCNC(=O)c1ccc2c(c1)nc1n2CCCCC1,?,12.6µM,.[10.9 µM],/,6.31µM
CC(=O)O[C@H]1C(=O)[C@]2(C)[C@H]([C@H](OC(=O)c3ccccc3)[C@@]3(O)C[C@H](OC(=O)[C@@H](O)[C@@H](NC(=O)c4ccccc4)c4ccccc4)C(C)=C1C3(C)C)[C@]1(OC(C)=O)CO[C@@H]1C[C@@H]2O,.[11.4 µM],/,/,.[11.4 µM],/
COc1ccc(S(=O)(=O)Nc2cccc(-c3ccc(N4CCC(C)CC4)nn3)c2)cc1OC,?,3.2µM,.[10.9 µM],/,2.5µM
COc1cccc(N2CCN(C(=O)C3Cc4ccccc4N3C(C)=O)CC2)c1 (stereo not given),?,.,.[10.9 µM],/,.
CCN(CC)c1ccc(NC(=O)c2ccco2)c(C)c1,.,.,.,.,.
CCn1c(C)nc2cc(-c3nc4n(n3)Cc3ccccc3-4)ccc21,.,0.316µM,.,0.0501µM,0.398µM
O=C(Nc1ccc(-c2nc3ccccc3[nH]2)cc1)C1CCCO1 (stereo not given),?,2.5µM,.,2.5µM,4µM
Cc1ccc(-c2nnc(SCC(=O)O)n2N)cc1,.,.,.,.,.
Cc1cccc(-n2ncc3c(NC4CCCC4)ncnc32)c1,?,12.6µM,.[10.9 µM],/,7.94µM
Cc1cc(C(=O)Cn2nnc3ccccc3c2=O)c(C)n1Cc1cccs1,?,16µM,.,6.3µM,13µM
O=C(CSc1nnc(NC(=O)c2ccco2)s1)NC1CCCCC1,?,.,.,.,.
CCN(CC)c1ccc(NC(=O)c2ccco2)cc1,.,10µM,.,10µM,10µM
Cc1ccc(NC(=O)CN2C(=O)COc3ccc(S(=O)(=O)N4CCCCCC4)cc32)cc1Cl,?,.,.[10.9 µM],/,.
CN1CCN(c2ccc(C(=O)c3ccc(F)cc3)cc2)CC1,.,?,.,25.1µM,?
SMILES,IkB sig inh,p53ts 32C kill,Imprint erasure,FLuc inh,p53ts 39C tox
NCCc1ccc(O)c(O)c1,.,12.6µM!,.,.,?
Cc1ccc2nc(-c3sc4nc(C)ccc4c3N)[nH]c2c1,/,12.6µM,/,/,10µM
c1ccc(-c2ccc(OCCOCCn3cncn3)cc2)cc1,.,.,.,13µM,?
Cc1c(C(=O)Nc2ccc(C(=O)O)cc2)nnn1-c1ccccc1,?,10µM,.[10.9 µM],/,?
CN(C)Cc1ccccc1-c1nc(NCc2ccccc2)c2ccccc2n1,.[11.4 µM],.,.,.[2.29 µM],.
Cc1cc(C)c(NC(=O)C2CCN(c3nnc(C)c4c(C)n(-c5ccccc5)nc34)CC2)c(C)c1,.,.,.[10.9 µM],/,.
CC1CCN(C(=O)c2cc(-c3ccccc3O)on2)CC1,.,.,.,10µM,?
Cc1ccc(C2C=C(c3ccc(Cl)cc3)Nc3nc(NC(=O)c4ccco4)nn32)cc1 (stereo not given),.,.,.[10.9 µM],/,.
Cc1c(Cl)cccc1NC(=O)c1cc(-c2ccc(O)cc2)on1,?,.,.,.,.
CCCCN(CCCNC(=O)c1cc(Nc2cccc(SC)c2)nc2ccccc12)Cc1ccccc1,?,.,.[10.9 µM],/,4.47µM
O=C(c1cc(-c2cccc(O)c2)on1)N1CCOCC1,.,10µM,.,13µM,?
O=C(Nc1ccc(N2CCCC2=O)cc1)c1cccc(F)c1,.,?,.,.,?
CC(=O)c1ccc(NC(=O)CSc2nnc(NC(=O)NC3CCCCC3)s2)cc1,?,7.08µM,.[10.9 µM],/,7.94µM
